# High-throughput results from PubChem.
# Rows were chosen to be rich in hits. Some 2.4% of all compounds tested hit in one or more screens of this group.
# Pol iota inh = blocks human DNA polymerase iota activity; 390,000 compounds, 1% hits; Potency, µM (doses to about 115 µM), without a hit: at the highest dose activity, negative = inhibition, most hits filed as inhibitors; Pol iota fluorescent replication assay, 10 min; Q9UNA4; AID 588590
#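 Pol iota at 10 nM preincubated 15 min with compounds at room temperature; reaction started with fluorescent substrate, 50 nM final. Fluorescence read kinetically at 0 and 10 min; buffer-only wells as negative control.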
# Pol eta inh = DNA polymerase eta (human) inhibition. 390,000 compounds, 1.2% hits. recombinant Pol eta, fluorescent DNA replication assay. Q9Y253. Potency, µM (series often up to 114 µM), for inactives: at the top dose activity change, negative = inhibition, actives largely listed as inhibitors; note: % is set by controls: 0 for no effect and ±100 for the full control effect
#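 Pol eta at 10 nM preincubated with compounds 15 min at room temperature; reaction started with fluorescent substrate (50 nM final) and read kinetically at 0 and 10 min.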
# Pol kappa inh = DNA polymerase kappa (human) inhibition; Q9UBT6; purified Pol kappa, fluorescent DNA synthesis assay, 10 min; Potency, µM (highest dose often 107 µM), for inactives: at the highest dose activity, negative = inhibition, hits mostly inhibitors; 400,000 compounds, 0.53% hits; note: % is set by controls: 0 for no effect and ±100 for the full control effect
#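 First, compounds were pin-transferred onto 10 nM Pol kappa. After 15 min at room temperature, substrate was added to 50 nM final. Fluorescence was then measured kinetically at 0 and 10 min.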
# POLB inh = DNA polymerase beta (human) inhibition; P06746; Pol beta primer extension/strand displacement, fluorescence kinetic; Potency, µM (series often up to 114 µM), inactives show top-dose activity change, negative = inhibition, most hits filed as inhibitors; 340,000 compounds, 1.3% hits; AID 485314; note: % is set by controls: 0 for no effect and ±100 for the full control effect
#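 Values derive from four-parameter Hill fits of normalized kinetic data: reads at 0 and 10 min following addition of 50 nM substrate to 10 nM Pol beta preincubated 15 min with compound.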
# FEN1 inh = human FEN1 inhibition; P39748; Recombinant FEN1 flap cleavage, fluorescence, 15 min; Potency, µM (titrated, usually from 114 µM), without a hit: at the top dose activity change, negative = inhibition, usual class: inhibitors; 390,000 compounds, 0.35% hits; AID 588795; note: % is set by controls: 0 for no effect and ±100 for the full control effect; nearly all actives have a fitted effect of over 65% in size
#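 Compounds are tested as a concentration series against 10 nM FEN1; after a 15 min room-temperature preincubation, 50 nM substrate starts cleavage, with plate reads at 0 and 15 min. Normalized responses are fitted by a Hill equation.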
# WRN inhibitor = inhibitors of human WRN helicase; Potency, µM (titrated, usually from 114 µM), for inactives: at the top dose activity change, negative = inhibition, usual class: inhibitors; Q14191; WRN helicase unwinding, fluorescent forked duplex, kinetic; 360,000 compounds, 0.46% hits; AID 651768; note: % is set by controls: 0 for no effect and ±100 for the full control effect; nearly all actives have a fitted effect of over 55% in size
#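 Enzyme (20 nM final) and test compound sit together 15 min at room temperature before substrate addition. Substrate is a single-forked duplex oligonucleotide (100 nM) labelled with fluorophore and quencher, with 2 mM ATP; helicase unwinding raises red fluorescence, read kinetically.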
# PGK validate = TbPGK inhibition, hit validation. Potency, µM (top dose mostly 57.5 µM), inactives show at the top dose activity change, negative = inhibition, hits mostly inhibitors. TbPGK coupled GAPDH assay, Kinase-Glo luminescence. AID 686980. shares compounds with Pol kappa inh. 500 compounds, 79% hits; note: % is set by controls: 0 for no effect and ±100 for the full control effect; nearly all actives have a fitted effect of over 65% in size
# POLI cherry-pick = Confirm cherry-picked inhibitors of human polymerase iota. shares compounds with Pol kappa inh. Pol iota primer extension, TAMRA/BHQ fluorescence. Potency, µM, usual class: inhibitors. 1,500 compounds, 77% hits. AID 720496
# * marks the source's active call; other numbers are inactive results; ? = inconclusive; nt = no result given; [ ] = another dose, or the depositor's remark. Calls come from the whole dose curve; as a rule, active = well fitted curve in the direction sought with a large enough effect; inconclusive = small, poorly fitted or top-dose-only effect, or another doubt; inactive = no such curve, though single readings can be large; an effect the other way counts as inactive or inconclusive. Potency is the fitted concentration of half-maximal effect.
SMILES,Pol iota inh,Pol eta inh,Pol kappa inh,POLB inh,FEN1 inh,WRN inhibitor,PGK validate,others
O=C(COc1ccc(/C=N/NC(=O)c2ccc(O)cc2)cc1)Nc1cccc([N+](=O)[O-])c1,?,14µM*,?,10µM*,?,?,12µM*,POLI cherry-pick=?
Cc1cccc(/C(N)=N/OC(=O)c2ccc3c(c2)OCO3)c1,-15%,-10%,-13%,-2%,6%,0%,10µM*,
COc1ccc(-c2nc3sc(CCNC(=O)C(=O)Nc4ccc(OC)c(OC)c4)c(C)n3n2)cc1,5%,8%,-6%[60.1 µM],23%,-10%,nt,nt,
CN1CCc2nc3sc(C(=O)Nc4c(F)cccc4F)c(N)c3cc2C1,37%,-28%,-15%,-3%,?,nt,nt,
CCOc1ccc2nc(NC(=O)c3ccoc3C)sc2c1,?,-16%,-4%,-21%,-7%,-5%,6.5µM*,
O=[N+]([O-])c1ccccc1S(=O)(=O)Nc1ccc(S(=O)(=O)Nc2nccs2)cc1,?,0%,3%,1%,0%,-21%,nt,
COc1cccc(Nc2sc(C(=O)c3ccc(F)cc3)c(N)c2C(=O)NCc2ccc(C)cc2)c1,18%,6%,-6%[60.1 µM],-11%,-6%,nt,nt,
COc1ccccc1NC(=O)c1cnc(SCC(=O)N2CCOCC2)n(C)c1=O,12%,?,-4%[60.1 µM],4%,-10%,nt,nt,POLI cherry-pick=?
Cn1c(N=Nc2ccccc2)nc2ccccc21,14%,-6%,-9%,-29%,-14%,-12%,13µM*,
N#Cc1c(C(F)(F)F)cc(-c2cccs2)nc1SCC(=O)Nc1ccc(F)cc1,17%,-13%,-1%,33%,13%,nt,nt,
CCCCNS(=O)(=O)c1ccc2nc(NC(=O)c3cccnc3)sc2c1,14%,50µM*,-7%[60.1 µM],-18%,-10%,nt,?,
C=CCSC1=N/C(=C\c2sccc2C)C(=O)S1,9%,-11%,-11%,-2%,-18%,-3%,nt,
COc1ccc(C(=O)N(Cc2ccccc2)Cc2ccc(OC)c(COc3ccc(NC(C)=O)cc3)c2)cc1,?,nt,-7%,nt,-21%,nt,nt,
COc1ccc(-c2cc3c(nn2)-c2ccccc2C3=O)cc1,187%,-21%,-3%,37%,1%,-4%,4.6µM*,
CC(C)c1nc(N2CCN(C(=O)c3ccccc3)CC2)c(C#N)c2c1COC(C)(C)C2,?,-6%,-9%,-2%,-19%,5%,nt,
NC(C(=O)O)C(CC(=O)O)c1ccc(Cl)cc1 (stereo not drawn),nt,nt,3%[19.4 µM],nt,nt,nt,nt,
COc1ccc(CN(Cc2ccccc2)C(=O)C2CC2)cc1COc1ccc(NC(C)=O)cc1,?,nt,-26%,nt,-6%,nt,nt,
C/C(=N/NC(=O)c1cc(O)c(O)c(O)c1)c1ccc([N+](=O)[O-])cc1,?,14µM*,13µM*,1.8µM*,?,?,?,
O=C(Cc1cccs1)N1CCN(c2ccc(F)cc2)CC1,10%,-15%,-5%,10%,8%,-5%,nt,
O=C(CN1C(=O)/C(=C\c2ccco2)SC1=S)Nc1ccc(O)cc1C(=O)O,?,8.9µM*,-6%,0.4µM*,-6%,50µM*,26µM*,
Cc1cc(C)c2c(n1)sc1c(O)cc(=O)[nH]c12,?,79µM*,79µM*,?,?,?,nt,POLI cherry-pick=47*
Cc1ccc(NC(=O)C2CCN(S(=O)(=O)c3cccc4nonc34)CC2)cc1C,-20%,13%,-5%[60.1 µM],-11%,-3%,nt,nt,
O=S(O)CO,nt,nt,2%[60.1 µM],nt,nt,nt,nt,
